Assay outcomes as filed in PubChem.
Rows were chosen to be rich in hits. Some 1.5% of all compounds tested hit in one or more screens of this group.
E coli Lon inh – inhibitors of E. coli Lon protease, primary screen, biochemical, fluorescence polarization; purified E. coli Lon protease; P0A9M0; hit rate 0.42% among 360,000; inhibition, % at 7.94 µM; in the data active means inhibition above about 13%, passing the limit was not always enough
BCLXL inh – inhibitors of human Bcl-xL, primary screen, biochemical, fluorescence polarization, HTS | Bcl-2-like protein 1 (Homo sapiens), Q07817 | GST-Bcl-xL / FITC-Bim BH3 peptide fluorescence polarization | inhibition, % at 10.9 µM | hit rate 0.7% among 320,000;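 active means inhibition above the mean of all tested compounds plus 3 SD, cutoff set per campaign, cut at about 30% in these data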;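 further: inhibitors lower millipolarization by displacing the labeled peptide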
Target sequence (Q07817 whole entry, looked up): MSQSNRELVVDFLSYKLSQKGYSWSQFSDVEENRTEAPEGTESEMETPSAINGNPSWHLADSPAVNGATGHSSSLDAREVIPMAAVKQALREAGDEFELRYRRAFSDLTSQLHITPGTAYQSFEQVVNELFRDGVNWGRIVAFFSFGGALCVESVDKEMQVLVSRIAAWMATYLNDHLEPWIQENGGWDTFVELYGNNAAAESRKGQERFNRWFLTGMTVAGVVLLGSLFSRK
GLD-1 TGE inh – GLD-1/TGE RNA complex disruptors, primary screen, biochemical, fluorescence polarization. purified GLD-1 + fluorescein TGE RNA. inhibition, % at 5.96 µM. hit rate 0.44% among 320,000;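 active means percent inhibition above a per-plate cutoff, the plate mean of test compounds plus 3 SD, cut at about 30% in these data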
EBV gp42 inh – Epstein-Barr virus gp42 inhibitors, primary screen, biochemical, uHTS, fluorescence polarization. Glycoprotein 42 (Epstein-Barr virus (strain AG876)), Q1HVG2. Fluorescence polarization binding assay, mP read-out. inhibition, % (tested at 21.74 µM). hit rate 0.42% among 220,000. AID 1085, 2008; in the data active means inhibition above about 50%
Target sequence (Q1HVG2 whole entry, looked up): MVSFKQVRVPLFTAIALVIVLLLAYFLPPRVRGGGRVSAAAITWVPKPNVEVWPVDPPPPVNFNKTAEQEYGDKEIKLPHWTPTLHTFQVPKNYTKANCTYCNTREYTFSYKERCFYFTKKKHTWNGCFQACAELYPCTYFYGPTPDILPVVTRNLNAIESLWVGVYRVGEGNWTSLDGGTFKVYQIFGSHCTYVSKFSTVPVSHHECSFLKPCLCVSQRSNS
MCL1 BIM primary – inhibitors of MCL1 binding to BIM-BH3, primary screen, biochemical, fluorescence polarization; Induced myeloid leukemia cell differentiation protein Mcl-1 (Homo sapiens), Q07820; GST-MCL1 / FITC-Bim-BH3 fluorescence polarization; inhibition, % at 10.9 µM; hit rate 0.68% among 320,000; AID 2057, 2009;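 active means inhibition above the mean inhibition of all tested compounds plus 3 SD, set per campaign, cut at about 40% in these data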;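 further: higher means more loss of mP so more displacement of Bim peptide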
MEX-5 binding – MEX-5 zinc finger RNA-binding disruptors – biochemical, C. elegans, fluorescence polarization, MLPCN library, primary screen | Zinc finger protein mex-5 (Caenorhabditis elegans), Q9XUB2 | MEX-5/FITC-TCR2 RNA binding; stronger effect = lower value | activity score (negative = inhibition of binding), % at 10 µM | hit rate 0.38% among 300,000 | AID 1832, 2009;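 active means inhibition past about -25% in most replicates, and total fluorescence under double the plate's negative control median, limit read from the data; inconclusive means replicates evenly split on the limit, or fluorescence at least double controls; inactive means too little inhibition in most replicates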
E coli Lon conf – E. coli Lon protease inhibitor retest, confirmation, biochemical, fluorescence polarization. shares compounds with E coli Lon inh. AID 602230, 2012. purified E. coli Lon. inhibition, % at 7.94 µM. hit rate 31% among 1,400; in the data active means inhibition above about 16%
Numbers stand for hits; n = inactive; u = inconclusive; x = no result given; + = active, no number.

SMILES	E coli Lon inh	BCLXL inh	GLD-1 TGE inh	EBV gp42 inh	MCL1 BIM primary	MEX-5 binding	E coli Lon conf
Cc1ccc(C)c(CNS(=O)(=O)c2c(C(=O)N3CCCC3)c(C)n(C)c2C)c1	n	n	n	x	n	n	x
COc1ccc(C(=O)OCC(=O)NC23CC4CC(CC(C4)C2)C3)c(O)c1	n	x	x	x	x	x	x
CCOC(=O)CP(=O)(c1ccccc1)c1ccccc1	n	n	n	n	n	n	x
CCc1ccccc1NC(=O)CC(NCc1ccccc1)C(=O)O (configuration not stated)	n	n	n	x	n	n	x
O=C1N=C(N2CCN(c3cccc4ccccc34)CC2)S/C1=C/c1cccs1	n	n	n	n	n	n	x
NS(=O)(=O)c1ccc(CCNC(=O)COc2ccc3c4c(c(=O)oc3c2)CCC4)cc1	17.7	n	n	x	n	n	n
O=C(COC(=O)c1cc[n+]([O-])cc1)Nc1cccc(Cl)c1Cl	16.2	n	n	n	n	n	n
Cc1cccc(/C=N/NC(=O)C(C)Nc2cccc3ccccc23)n1 (configuration not stated)	61	n	n	n	n	n	105
Cc1ccccc1N/N=C/c1c(C)nc2ccccn12	n	n	n	x	n	n	x
COc1cccc(/C(C)=N/Nc2ccc(S(=O)(=O)N3CCCCC3)cn2)c1	21.8	n	n	x	n	x	n
O=C(/C=C/Sc1ccc(C(F)(F)F)cn1)c1ccccc1	n	n	n	n	n	n	x
CC(=O)NC(CC(=O)N(Cc1ccccc1)c1cccc(C)c1)c1ccccc1 (configuration not stated)	n	n	n	x	n	n	x
Cc1ccc2cccc(N)c2n1	30.8	n	n	n	n	x	n
Cc1cc(OCC(=O)NCCc2c[nH]c3ccccc23)c2c(C)cc(=O)oc2c1	n	n	n	x	n	n	x
CCN1C(=O)C(CC(=O)Nc2ccc(OC)cc2)N(CCc2ccc(OC)cc2)C1=S (configuration not stated)	n	n	n	n	n	n	x
O=C(O)c1cc(N2N=C(C(F)(F)F)/C(=C/C=C/c3ccco3)C2=O)ccc1Cl	27.5	x	x	n	x	x	n
COC(=O)c1cc(C(=O)NCc2ccc3c(c2)OCO3)cc([N+](=O)[O-])c1	n	n	n	x	n	n	x
COc1cc2c(cc1OC)CN(C(=O)C1CCC(=O)N(CCCN3CCOCC3)C1)CC2 (configuration not stated)	n	n	n	x	n	n	x
CN(C(=O)COC(=O)c1cc2c(s1)CCCCC2)c1ccccc1	30	n	n	x	n	n	n
Cc1ccc(S(=O)(=O)NNC(=O)Nc2cccc(C)c2C)c(C)c1	21.4	n	n	x	n	n	n
O=Cc1cc(N=Nc2ccccc2Cl)ccc1O	25	n	n	n	n	n	36
Nc1[nH]n(-c2c(Cl)cc(Cl)cc2Cl)c(=O)c1N=Nc1ccc(S(=O)(=O)Nc2ncccn2)cc1	21.4	x	n	x	x	x	n
COc1ccccc1N1CCN(C2CCCCC2NS(=O)(=O)c2ccc(Cl)cc2)CC1 (configuration not stated)	25	n	n	x	n	n	n
CCOC(=O)C1CCN(C(=O)C(CCSC)NC(=O)c2ccccc2OC)CC1 (configuration not stated)	n	n	n	x	n	x	x
Cc1cccc(C)c1NC(=O)COC(=O)c1c2c(nc3ccccc13)/C(=C\c1ccc3c(c1)OCO3)CCC2	+	194.0	181.8	97.6	+	x	74.2
SMILES	E coli Lon inh	BCLXL inh	GLD-1 TGE inh	EBV gp42 inh	MCL1 BIM primary	MEX-5 binding	E coli Lon conf
CC(C)c1ccc(Nc2c([N+](=O)[O-])c(=O)n(C)c3ccccc23)cc1	n	n	n	n	n	n	x
Cc1cc(C(=O)CSc2n[nH]c(N)n2)c(C)n1C1CC1	n	n	n	n	n	n	x
Cc1ccc(S(=O)(=O)NC(=O)NCc2ccc(Cl)cc2)cc1	16	n	n	n	n	n	n
CN(C)S(=O)(=O)c1cccc(CNCC2COc3ccccc3O2)c1 (configuration not stated)	n	n	n	x	n	n	x
C[C@@H]1CN([C@H](C)CO)C(=O)c2c(c3ccccc3n2C)-c2ccccc2CO[C@H]1CN(C)Cc1ccccc1	16.6	x	x	x	x	x	n
COc1ccc2nc3ccccc3[n+]([O-])c2c1	194	x	x	x	x	x	138
